# Measurements as given in ChEMBL document CHEMBL1961873, “Compounds: GSK PKIS; Assays: Nanosyn kinase panel” (2012).
# Experiments:
# [1] = target: Sphingosine kinase 1 (Homo sapiens) (UniProt Q9NYA1); conditions: at 1 µM;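 note: mean SPHK1 inhibition value reported from the GSK PKIS kinase panel screen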
# [2] = target: T1, Sphingosine kinase 2 (Homo sapiens) (UniProt Q9NRA0); conditions: at 0.1 µM
# T1 sequence (whole entry): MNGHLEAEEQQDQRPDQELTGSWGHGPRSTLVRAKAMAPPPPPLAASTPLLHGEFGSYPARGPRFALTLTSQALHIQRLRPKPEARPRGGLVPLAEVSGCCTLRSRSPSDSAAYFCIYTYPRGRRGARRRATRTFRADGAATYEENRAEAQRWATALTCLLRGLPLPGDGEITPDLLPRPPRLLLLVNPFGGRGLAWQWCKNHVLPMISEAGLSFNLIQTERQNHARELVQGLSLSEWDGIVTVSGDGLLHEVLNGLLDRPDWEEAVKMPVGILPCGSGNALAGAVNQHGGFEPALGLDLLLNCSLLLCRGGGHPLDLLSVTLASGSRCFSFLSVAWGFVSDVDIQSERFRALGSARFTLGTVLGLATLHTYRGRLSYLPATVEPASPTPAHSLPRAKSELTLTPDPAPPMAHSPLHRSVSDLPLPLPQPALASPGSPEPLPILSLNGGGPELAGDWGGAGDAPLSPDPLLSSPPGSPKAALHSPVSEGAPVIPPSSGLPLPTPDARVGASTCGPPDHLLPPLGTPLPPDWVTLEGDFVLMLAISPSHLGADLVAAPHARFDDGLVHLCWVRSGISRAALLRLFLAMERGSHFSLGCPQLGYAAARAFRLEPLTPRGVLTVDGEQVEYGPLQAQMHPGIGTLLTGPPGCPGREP
# [3] = target: T1, Sphingosine kinase 2 (Homo sapiens); conditions: at 1 µM
# [4] = target: Casein kinase II subunit alpha (Homo sapiens) (UniProt P68400); conditions: at 0.1 µM
# [5] = target: Casein kinase II subunit alpha (Homo sapiens) (UniProt P68400); conditions: at 1 µM
# [6] = target: T2, Inhibitor of nuclear factor kappa-B kinase subunit alpha (Homo sapiens) (UniProt O15111); conditions: at 0.1 µM
# T2 sequence (whole entry): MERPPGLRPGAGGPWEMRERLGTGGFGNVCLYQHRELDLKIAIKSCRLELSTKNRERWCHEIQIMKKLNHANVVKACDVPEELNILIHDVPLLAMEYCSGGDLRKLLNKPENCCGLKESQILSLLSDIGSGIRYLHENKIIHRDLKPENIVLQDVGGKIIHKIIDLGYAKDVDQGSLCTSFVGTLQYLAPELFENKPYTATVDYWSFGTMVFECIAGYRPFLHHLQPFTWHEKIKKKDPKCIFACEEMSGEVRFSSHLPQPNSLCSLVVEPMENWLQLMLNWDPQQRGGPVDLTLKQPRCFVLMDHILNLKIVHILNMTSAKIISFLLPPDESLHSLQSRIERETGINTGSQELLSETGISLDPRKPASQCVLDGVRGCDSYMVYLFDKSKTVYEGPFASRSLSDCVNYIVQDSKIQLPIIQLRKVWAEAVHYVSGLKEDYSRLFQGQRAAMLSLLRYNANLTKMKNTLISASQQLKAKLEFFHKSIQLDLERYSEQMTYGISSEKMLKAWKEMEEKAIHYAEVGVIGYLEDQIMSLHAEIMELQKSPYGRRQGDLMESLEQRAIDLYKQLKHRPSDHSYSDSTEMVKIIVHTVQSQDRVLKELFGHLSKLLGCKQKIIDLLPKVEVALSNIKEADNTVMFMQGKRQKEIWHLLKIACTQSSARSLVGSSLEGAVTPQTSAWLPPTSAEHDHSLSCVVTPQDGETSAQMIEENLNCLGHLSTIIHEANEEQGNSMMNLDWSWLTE
# [7] = target: T2, Inhibitor of nuclear factor kappa-B kinase subunit alpha (Homo sapiens); conditions: at 1 µM
# [8] = target: T3, Inhibitor of nuclear factor kappa-B kinase subunit beta (Homo sapiens) (UniProt O14920); conditions: at 0.1 µM
# T3 sequence (whole entry): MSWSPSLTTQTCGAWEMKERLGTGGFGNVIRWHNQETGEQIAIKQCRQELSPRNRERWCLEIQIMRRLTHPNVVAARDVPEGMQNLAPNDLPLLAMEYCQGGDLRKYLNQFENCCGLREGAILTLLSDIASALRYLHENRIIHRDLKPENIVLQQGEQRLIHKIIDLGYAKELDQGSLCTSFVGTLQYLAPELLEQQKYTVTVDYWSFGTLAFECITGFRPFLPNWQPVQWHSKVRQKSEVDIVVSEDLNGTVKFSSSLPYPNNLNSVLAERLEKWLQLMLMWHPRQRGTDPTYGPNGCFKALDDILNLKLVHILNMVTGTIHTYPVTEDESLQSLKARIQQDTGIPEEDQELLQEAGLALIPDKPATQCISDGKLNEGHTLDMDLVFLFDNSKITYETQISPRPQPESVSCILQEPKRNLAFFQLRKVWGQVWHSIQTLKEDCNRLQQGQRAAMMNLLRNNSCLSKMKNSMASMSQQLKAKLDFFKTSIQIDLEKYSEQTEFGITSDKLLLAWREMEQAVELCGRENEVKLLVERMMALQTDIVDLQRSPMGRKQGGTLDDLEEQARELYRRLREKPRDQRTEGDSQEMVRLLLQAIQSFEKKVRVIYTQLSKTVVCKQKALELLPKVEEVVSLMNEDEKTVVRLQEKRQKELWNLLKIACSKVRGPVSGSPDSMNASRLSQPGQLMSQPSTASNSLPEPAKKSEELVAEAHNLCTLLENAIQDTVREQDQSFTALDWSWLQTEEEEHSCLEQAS
# [9] = target: T3, Inhibitor of nuclear factor kappa-B kinase subunit beta (Homo sapiens); conditions: at 1 µM
# [10] = target: T4, Inhibitor of nuclear factor kappa-B kinase subunit epsilon (Homo sapiens) (UniProt Q14164); conditions: at 0.1 µM
# T4 sequence (whole entry): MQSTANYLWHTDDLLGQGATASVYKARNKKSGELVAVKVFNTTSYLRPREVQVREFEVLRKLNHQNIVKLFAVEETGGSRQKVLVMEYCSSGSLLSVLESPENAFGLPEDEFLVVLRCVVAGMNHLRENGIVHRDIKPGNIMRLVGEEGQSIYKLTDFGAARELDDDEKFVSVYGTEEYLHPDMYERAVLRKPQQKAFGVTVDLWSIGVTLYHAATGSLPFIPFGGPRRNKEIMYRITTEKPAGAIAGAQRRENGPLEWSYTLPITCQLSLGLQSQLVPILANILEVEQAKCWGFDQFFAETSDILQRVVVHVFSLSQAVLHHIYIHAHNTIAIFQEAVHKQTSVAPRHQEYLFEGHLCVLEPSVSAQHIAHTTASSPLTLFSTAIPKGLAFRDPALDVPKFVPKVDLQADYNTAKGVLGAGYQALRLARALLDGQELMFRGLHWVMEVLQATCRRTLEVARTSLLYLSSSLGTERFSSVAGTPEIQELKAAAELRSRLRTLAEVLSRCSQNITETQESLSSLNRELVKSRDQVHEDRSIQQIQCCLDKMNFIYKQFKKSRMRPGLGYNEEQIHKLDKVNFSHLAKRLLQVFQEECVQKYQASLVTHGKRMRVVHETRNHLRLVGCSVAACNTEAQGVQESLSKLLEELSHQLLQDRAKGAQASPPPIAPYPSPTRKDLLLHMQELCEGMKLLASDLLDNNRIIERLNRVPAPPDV
# [11] = target: T4, Inhibitor of nuclear factor kappa-B kinase subunit epsilon (Homo sapiens); conditions: at 1 µM
# [12] = target: T5, Serine/threonine-protein kinase Nek1 (Homo sapiens) (UniProt Q96PY6); conditions: at 0.1 µM
# T5 sequence (whole entry): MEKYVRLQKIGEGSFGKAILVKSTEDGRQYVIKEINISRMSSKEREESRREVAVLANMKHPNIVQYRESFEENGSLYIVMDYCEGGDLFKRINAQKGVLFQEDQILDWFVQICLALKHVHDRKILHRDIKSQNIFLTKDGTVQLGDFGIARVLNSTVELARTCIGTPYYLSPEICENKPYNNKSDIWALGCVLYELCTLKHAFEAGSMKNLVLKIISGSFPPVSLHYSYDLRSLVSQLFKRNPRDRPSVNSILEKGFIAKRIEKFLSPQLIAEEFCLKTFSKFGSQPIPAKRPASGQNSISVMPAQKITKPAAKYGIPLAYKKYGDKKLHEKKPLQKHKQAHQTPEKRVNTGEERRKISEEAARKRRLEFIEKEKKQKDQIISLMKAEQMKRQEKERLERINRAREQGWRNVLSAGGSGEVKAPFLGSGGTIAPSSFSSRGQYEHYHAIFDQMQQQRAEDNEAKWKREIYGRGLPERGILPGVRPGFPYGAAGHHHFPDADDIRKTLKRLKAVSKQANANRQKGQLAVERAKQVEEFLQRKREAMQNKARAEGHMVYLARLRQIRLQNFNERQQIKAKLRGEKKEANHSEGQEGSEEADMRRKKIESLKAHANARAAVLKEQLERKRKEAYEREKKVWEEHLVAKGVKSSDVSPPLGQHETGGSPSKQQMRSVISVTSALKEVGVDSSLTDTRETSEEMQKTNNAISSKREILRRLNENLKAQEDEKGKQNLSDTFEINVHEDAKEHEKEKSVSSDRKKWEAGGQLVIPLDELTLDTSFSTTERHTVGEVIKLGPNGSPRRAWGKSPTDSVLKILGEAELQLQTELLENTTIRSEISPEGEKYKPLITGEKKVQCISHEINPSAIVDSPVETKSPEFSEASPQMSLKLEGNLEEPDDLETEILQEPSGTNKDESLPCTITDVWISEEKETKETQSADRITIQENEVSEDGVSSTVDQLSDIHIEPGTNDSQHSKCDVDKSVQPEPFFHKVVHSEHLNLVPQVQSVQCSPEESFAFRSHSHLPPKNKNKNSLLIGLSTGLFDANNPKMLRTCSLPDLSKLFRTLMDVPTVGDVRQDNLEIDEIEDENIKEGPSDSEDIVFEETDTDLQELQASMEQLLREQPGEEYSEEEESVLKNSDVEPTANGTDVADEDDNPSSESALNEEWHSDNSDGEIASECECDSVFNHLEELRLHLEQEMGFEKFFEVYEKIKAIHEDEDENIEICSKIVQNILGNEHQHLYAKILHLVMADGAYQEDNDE
# [13] = target: T5, Serine/threonine-protein kinase Nek1 (Homo sapiens); conditions: at 1 µM
# [14] = target: T6, Serine/threonine-protein kinase Nek2 (Homo sapiens) (UniProt P51955); conditions: at 0.1 µM
# T6 sequence (whole entry): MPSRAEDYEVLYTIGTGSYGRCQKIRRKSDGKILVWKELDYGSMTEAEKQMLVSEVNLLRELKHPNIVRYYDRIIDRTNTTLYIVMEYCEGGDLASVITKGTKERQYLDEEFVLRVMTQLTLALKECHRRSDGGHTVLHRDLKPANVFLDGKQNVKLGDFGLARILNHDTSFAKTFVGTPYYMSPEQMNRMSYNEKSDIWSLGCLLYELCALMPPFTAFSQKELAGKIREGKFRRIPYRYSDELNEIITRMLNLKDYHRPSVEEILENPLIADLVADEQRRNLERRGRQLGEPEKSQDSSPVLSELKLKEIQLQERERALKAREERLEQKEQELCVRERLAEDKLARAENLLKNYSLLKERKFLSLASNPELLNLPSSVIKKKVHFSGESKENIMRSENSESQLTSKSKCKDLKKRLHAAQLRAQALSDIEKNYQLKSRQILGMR
# [15] = target: T6, Serine/threonine-protein kinase Nek2 (Homo sapiens); conditions: at 1 µM
# [16] = target: Serine/threonine-protein kinase Nek6 (Homo sapiens) (UniProt Q9HC98); conditions: at 0.1 µM
# [17] = target: Serine/threonine-protein kinase Nek6 (Homo sapiens) (UniProt Q9HC98); conditions: at 1 µM
# [18] = target: Serine/threonine-protein kinase Nek7 (Homo sapiens) (UniProt Q8TDX7); conditions: at 0.1 µM
# [19] = target: Serine/threonine-protein kinase Nek7 (Homo sapiens) (UniProt Q8TDX7); conditions: at 1 µM
# [20] = target: T7, Serine/threonine-protein kinase Nek9 (Homo sapiens) (UniProt Q8TD19); conditions: at 0.1 µM;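 note: reported value is the mean percent inhibition of NEK9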
# T7 sequence (whole entry): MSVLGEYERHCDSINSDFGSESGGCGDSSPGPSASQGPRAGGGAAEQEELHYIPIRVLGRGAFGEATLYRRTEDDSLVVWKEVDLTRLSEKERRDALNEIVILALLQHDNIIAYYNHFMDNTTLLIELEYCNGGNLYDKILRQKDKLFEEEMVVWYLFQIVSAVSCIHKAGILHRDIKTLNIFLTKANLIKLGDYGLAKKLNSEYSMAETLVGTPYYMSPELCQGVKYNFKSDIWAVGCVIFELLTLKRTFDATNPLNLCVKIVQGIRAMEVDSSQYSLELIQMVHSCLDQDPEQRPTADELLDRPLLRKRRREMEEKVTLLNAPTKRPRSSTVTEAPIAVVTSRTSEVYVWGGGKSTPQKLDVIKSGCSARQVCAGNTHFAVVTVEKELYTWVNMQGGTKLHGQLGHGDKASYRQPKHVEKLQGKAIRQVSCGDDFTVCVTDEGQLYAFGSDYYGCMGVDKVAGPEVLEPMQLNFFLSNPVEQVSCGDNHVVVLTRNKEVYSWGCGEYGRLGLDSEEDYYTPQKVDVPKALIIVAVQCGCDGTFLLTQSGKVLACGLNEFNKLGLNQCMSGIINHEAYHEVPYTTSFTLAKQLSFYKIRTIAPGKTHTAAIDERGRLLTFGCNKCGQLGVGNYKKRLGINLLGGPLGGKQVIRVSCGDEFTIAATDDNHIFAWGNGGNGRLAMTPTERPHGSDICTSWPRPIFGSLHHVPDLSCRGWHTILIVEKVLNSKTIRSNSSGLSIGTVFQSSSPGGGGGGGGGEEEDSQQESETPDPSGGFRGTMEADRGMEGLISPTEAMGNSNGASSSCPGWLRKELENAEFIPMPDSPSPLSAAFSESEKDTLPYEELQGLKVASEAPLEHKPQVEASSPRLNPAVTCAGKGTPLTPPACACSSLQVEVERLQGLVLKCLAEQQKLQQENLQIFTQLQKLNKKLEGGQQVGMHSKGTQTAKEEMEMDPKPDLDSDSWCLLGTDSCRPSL
# Casein kinase II subunit alpha (Homo sapiens), sequence (P68400 whole entry, looked up): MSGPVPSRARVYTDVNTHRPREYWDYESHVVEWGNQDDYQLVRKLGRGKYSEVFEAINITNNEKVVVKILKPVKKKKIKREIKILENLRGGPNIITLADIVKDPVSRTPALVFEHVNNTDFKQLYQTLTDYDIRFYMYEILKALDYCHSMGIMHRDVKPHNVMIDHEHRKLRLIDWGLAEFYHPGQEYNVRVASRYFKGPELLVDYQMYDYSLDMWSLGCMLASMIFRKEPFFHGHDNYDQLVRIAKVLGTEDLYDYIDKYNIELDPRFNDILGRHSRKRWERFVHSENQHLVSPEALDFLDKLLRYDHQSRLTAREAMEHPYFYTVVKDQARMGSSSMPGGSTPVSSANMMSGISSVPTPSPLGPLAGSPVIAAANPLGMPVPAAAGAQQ
# Serine/threonine-protein kinase Nek7 (Homo sapiens), sequence (Q8TDX7 whole entry, looked up): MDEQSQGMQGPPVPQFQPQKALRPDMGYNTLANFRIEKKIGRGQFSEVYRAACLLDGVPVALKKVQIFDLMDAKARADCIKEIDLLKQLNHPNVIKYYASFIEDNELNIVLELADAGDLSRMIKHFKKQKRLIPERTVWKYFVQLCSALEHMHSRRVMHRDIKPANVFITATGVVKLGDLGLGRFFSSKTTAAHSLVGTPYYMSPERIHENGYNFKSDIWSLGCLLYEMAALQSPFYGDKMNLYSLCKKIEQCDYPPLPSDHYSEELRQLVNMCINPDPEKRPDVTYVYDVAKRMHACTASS
# Serine/threonine-protein kinase Nek6 (Homo sapiens), sequence (Q9HC98 whole entry): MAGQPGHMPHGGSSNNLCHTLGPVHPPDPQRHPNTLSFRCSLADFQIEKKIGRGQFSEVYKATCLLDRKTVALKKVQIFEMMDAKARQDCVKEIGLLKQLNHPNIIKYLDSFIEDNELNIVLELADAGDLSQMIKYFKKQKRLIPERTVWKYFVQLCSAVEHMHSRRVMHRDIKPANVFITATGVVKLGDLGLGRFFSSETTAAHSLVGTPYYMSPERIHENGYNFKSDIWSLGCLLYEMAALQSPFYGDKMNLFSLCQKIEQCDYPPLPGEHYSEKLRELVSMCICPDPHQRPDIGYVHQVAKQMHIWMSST
# Sphingosine kinase 1 (Homo sapiens), sequence (Q9NYA1 whole entry): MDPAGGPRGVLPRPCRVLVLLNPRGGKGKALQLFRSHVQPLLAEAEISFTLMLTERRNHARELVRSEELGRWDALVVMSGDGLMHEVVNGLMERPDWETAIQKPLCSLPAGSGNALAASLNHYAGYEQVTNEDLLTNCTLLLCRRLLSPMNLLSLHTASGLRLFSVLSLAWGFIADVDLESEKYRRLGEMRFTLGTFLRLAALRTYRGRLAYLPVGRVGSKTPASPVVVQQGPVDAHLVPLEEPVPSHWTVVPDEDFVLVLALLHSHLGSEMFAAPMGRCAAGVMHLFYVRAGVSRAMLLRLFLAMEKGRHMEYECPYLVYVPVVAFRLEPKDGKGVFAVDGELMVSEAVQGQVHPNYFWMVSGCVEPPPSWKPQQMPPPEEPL
compound,measurement,setting,value
CNC(=O)c1sc(-n2cnc3cc(OC)c(OC)cc32)cc1OCc1ccccc1C(F)(F)F,inhibition,[1],-2.69%
same,inhibition,[2],-1.57%
same,inhibition,[3],-1.5%
same,inhibition,[4],5.33%
same,inhibition,[5],1.77%
same,inhibition,[6],9.1%
same,inhibition,[7],6.49%
same,inhibition,[8],4.41%
same,inhibition,[9],2.57%
same,inhibition,[10],7.72%
same,inhibition,[11],5.28%
same,inhibition,[12],1.76%
same,inhibition,[13],2.01%
same,inhibition,[14],3.26%
same,inhibition,[15],4.32%
same,inhibition,[16],1.25%
same,inhibition,[17],1.86%
same,inhibition,[18],1.64%
same,inhibition,[19],-2.15%
same,inhibition,[20],7.04%
